According to PubChem BioAssay (Tox21):
Inconclusive results are not listed. Where a call stands in place of a potency, no number is given. The source made the active and inactive calls. Unless noted, calls follow the shape of the full dose curve.

How the values were obtained:
[1] = Nuclear factor erythroid 2-related factor 2/antioxidant responsive element (Nrf2/ARE) small molecule agonists: qHTS cell viability counter screen in human keratinocytes (AID 1919968; active = well fitted curve in the direction sought with a large enough effect in the repeat runs; an effect the other way counts as inactive or inconclusive; also: nearly all actives have a fitted effect of over 55% in size; also: potency is read from the fitted curve at half-maximal effect)
Method in brief: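 After a 5 h attachment period, ARE-reporter keratinocytes were dosed with compounds in DMSO and then cultured 23 h at 37 C. Cell viability came from CellTiter-Fluor signal read after a further 1 h.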

[2] = Nuclear factor erythroid 2-related factor 2/antioxidant responsive element (Nrf2/ARE) small molecule agonists: luciferase reporter gene qHTS assay in human keratinocytes (AID 1919969); also: nearly all actives have a fitted effect of over 35% in size; also: potency is read from the fitted curve at half-maximal effect
[3] = molecular target: Gonadotropin-releasing hormone receptor (Homo sapiens) (UniProt P30968); assay: Human gonadotropin-releasing hormone receptor (GnRHR) small molecule agonists, calcium flux assay in GnRHR-HEK293 cells (AID 1920063); also: nearly all actives have a fitted effect of over 35% in size; also: potency is read from the fitted curve at half-maximal effect
Sequence of Gonadotropin-releasing hormone receptor (Homo sapiens) (P30968 whole entry, looked up): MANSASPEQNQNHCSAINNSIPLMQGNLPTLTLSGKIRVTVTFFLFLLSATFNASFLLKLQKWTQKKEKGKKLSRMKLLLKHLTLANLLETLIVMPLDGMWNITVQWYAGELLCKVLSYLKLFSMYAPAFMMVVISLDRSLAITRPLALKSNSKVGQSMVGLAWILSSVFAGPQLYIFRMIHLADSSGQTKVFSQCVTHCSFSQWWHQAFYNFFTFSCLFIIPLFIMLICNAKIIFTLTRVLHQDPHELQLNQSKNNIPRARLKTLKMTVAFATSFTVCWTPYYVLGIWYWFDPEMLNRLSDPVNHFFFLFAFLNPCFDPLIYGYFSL
Method in brief: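 We seeded human GnRHR-expressing HEK293 cells for 18 hours, loaded them with calcium dye for an hour at 37 C, added test compounds, and recorded fluorescence intensity kinetically for three minutes.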

[4] = molecular target: KiSS-1 receptor (Homo sapiens) (UniProt Q969F8); assay: Human kisspeptin (KISS1R) small molecule agonists, calcium flux assay in KISS1R-HEK293 cells (AID 1920064; active = well fitted curve in the direction sought with a large enough effect in the repeat runs; an effect the other way counts as inactive or inconclusive)
Sequence of KiSS-1 receptor (Homo sapiens) (Q969F8 whole entry, looked up): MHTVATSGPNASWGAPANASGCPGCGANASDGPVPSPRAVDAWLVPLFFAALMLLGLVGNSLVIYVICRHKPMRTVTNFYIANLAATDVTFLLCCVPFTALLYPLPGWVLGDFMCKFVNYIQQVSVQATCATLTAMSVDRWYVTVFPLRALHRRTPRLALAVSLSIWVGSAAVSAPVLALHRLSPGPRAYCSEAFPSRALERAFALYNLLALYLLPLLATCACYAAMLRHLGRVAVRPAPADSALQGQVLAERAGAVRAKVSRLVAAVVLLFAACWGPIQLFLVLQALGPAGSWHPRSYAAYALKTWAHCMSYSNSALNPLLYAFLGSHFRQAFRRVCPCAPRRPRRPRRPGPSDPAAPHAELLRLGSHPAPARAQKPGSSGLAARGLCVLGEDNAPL
Method in brief: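 Kinetic calcium assay, 1 s sampling over 3 min at Ex/Em 480/540, in HEK293 cells engineered with human KISS1R; compounds delivered in DMSO after 1 h dye loading.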

[5] = G protein-coupled receptor (GPCR) small molecule agonists, calcium flux assay: HEK293 wild type cell line counter screen (AID 1920065)
Method in brief: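 Calcium-sensitive dye, loaded 1 h at 37 C into cells cultured 18 h, reports compound-evoked calcium release as fluorescence (Ex/Em 480/540), measured over 3 min. Agonist mode; 15-point titrations, triplicate.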

[6] = p53 small molecule agonists, cell-based qHTS assay with rat liver microsomes (AID 1963578)
Method in brief: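 With rat liver microsomes and NADPH present (0.5 mg/mL final each), p53RE-bla cells are treated with compound for 16 h at 37 C. LiveBLAzer detection mixture is then applied for 2 h at room temperature in the dark.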

[7] = p53 small molecule agonists, cell-based qHTS assay with human liver microsomes: qHTS cell viability counter screen (AID 1963579); also: nearly all actives have a fitted effect of over 45% in size
Method in brief: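 In this multiplexed counter screen, the reporter plates were subsequently treated with CellTiter-Glo so that cell viability, reflected by luminescence, could be recorded for p53RE-bla cells dosed 16 h with compounds under microsomal activation (HLM and NADPH).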

[8] = p53 small molecule agonists, cell-based qHTS assay with rat liver microsomes: qHTS cell viability counter screen (AID 1963580); also: nearly all actives have a fitted effect of over 45% in size
Method in brief: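 p53RE-bla HCT-116 cells were exposed 16 h at 37 C to compounds with rat liver microsomes (0.5 mg/mL) and NADPH (0.5 mg/mL). Viability was measured in the same wells as ATP content by CellTiter-Glo luminescence.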

[9] = p53 small molecule agonists, cell-based qHTS assay: qHTS cell viability counter screen (AID 1963581); also: nearly all actives have a fitted effect of over 45% in size
Method in brief: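 Following 5 h attachment, HCT-116 p53RE-bla cells took up compound for 16 h at 37 C; the reporter was read with B/G FRET substrate (2 h RT), and viability then via CellTiter-Glo ATP luminescence.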

[10] = molecular target: 5-hydroxytryptamine receptor 2A (Homo sapiens) (UniProt P28223); assay: 5-hydroxytryptamine receptor 2A (HTR2A) small molecule antagonists, cell-based qHTS assay (AID 1963586); also: nearly all actives have a fitted effect of over 45% in size
Sequence of 5-hydroxytryptamine receptor 2A (Homo sapiens) (P28223 whole entry, looked up): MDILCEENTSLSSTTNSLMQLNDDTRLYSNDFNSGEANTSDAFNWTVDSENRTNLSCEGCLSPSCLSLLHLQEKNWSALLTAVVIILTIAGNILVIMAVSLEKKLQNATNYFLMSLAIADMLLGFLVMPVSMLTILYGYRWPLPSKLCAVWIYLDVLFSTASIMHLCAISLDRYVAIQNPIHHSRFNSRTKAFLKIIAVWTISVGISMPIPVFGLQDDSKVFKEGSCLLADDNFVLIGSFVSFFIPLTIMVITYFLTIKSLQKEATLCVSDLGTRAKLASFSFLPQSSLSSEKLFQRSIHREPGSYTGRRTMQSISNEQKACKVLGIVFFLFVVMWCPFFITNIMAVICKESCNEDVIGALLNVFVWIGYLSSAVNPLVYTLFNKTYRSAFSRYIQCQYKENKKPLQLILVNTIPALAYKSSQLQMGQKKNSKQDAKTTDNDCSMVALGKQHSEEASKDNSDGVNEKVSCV
Method in brief: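 Antagonist-mode intracellular calcium assay: DOI (4 nM) added after 5 min compound pre-incubation at room temperature to dye-loaded HTR2A-CHO cells. Fluorescence followed for 3 min, sampled every second.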

[11] = molecular target: 5-hydroxytryptamine receptor 2A (Homo sapiens) (UniProt P28223); assay: 5-hydroxytryptamine receptor 2A (HTR2A) small molecule agonists, cell-based qHTS assay (AID 1963587); also: nearly all actives have a fitted effect of over 30% in size
Method in brief: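 CHO cells stably expressing human HTR2A, plated 18 h, loaded with calcium dye 1 h at 37 C. Agonist mode: compounds added and intracellular calcium fluorescence recorded kinetically for 2 min at 1 sec intervals.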

[12] = molecular target: Muscarinic acetylcholine receptor M1 (Homo sapiens) (UniProt P11229); assay: Cholinergic receptor muscarinic 1 (CHRM1) small molecule antagonists, cell-based qHTS assay (AID 1963588); also: nearly all actives have a fitted effect of over 40% in size; also: potency is read from the fitted curve at half-maximal effect
Sequence of Muscarinic acetylcholine receptor M1 (Homo sapiens) (P11229 whole entry, looked up): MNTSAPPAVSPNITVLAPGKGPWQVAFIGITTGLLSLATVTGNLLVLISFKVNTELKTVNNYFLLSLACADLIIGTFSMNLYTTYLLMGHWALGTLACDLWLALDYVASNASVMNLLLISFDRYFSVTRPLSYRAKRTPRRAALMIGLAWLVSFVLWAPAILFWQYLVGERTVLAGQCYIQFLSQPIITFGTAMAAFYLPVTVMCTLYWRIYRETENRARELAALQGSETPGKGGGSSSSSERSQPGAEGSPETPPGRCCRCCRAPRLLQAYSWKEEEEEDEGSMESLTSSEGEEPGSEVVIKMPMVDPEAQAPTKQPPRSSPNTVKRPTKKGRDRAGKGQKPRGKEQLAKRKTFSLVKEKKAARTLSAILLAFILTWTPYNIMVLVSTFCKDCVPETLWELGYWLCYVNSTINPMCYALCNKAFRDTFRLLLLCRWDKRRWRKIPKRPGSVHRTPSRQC
Method in brief: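 CHRM1-CHO calcium-flux assay, antagonist mode. Cells were seeded 18 h, dye-loaded 1 h at 37 C and given compound for 5 min at RT, then acetylcholine was added at 50nM. FDSS fluorescence was read 3 min; 15 concentrations, three runs.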

[13] = molecular target: Muscarinic acetylcholine receptor M1 (Homo sapiens) (UniProt P11229); assay: Cholinergic receptor muscarinic 1 (CHRM1) small molecule agonists, cell-based qHTS assay (AID 1963589); also: nearly all actives have a fitted effect of over 35% in size
Method in brief: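 Measures agonist-induced intracellular calcium rise. Stable human CHRM1 CHO line, 1 h dye load at 37 C, compounds from DMSO, kinetic fluorescence read.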

[14] = molecular target: Beta-2 adrenergic receptor (Homo sapiens) (UniProt P07550); assay: Adrenergic beta2 receptor (ADRB2) small molecule antagonists, cell-based qHTS assay (AID 1963592); also: series mostly up to about 92 µM; nearly all actives have a fitted effect of over 50% in size
Sequence of Beta-2 adrenergic receptor (Homo sapiens) (P07550 whole entry, looked up): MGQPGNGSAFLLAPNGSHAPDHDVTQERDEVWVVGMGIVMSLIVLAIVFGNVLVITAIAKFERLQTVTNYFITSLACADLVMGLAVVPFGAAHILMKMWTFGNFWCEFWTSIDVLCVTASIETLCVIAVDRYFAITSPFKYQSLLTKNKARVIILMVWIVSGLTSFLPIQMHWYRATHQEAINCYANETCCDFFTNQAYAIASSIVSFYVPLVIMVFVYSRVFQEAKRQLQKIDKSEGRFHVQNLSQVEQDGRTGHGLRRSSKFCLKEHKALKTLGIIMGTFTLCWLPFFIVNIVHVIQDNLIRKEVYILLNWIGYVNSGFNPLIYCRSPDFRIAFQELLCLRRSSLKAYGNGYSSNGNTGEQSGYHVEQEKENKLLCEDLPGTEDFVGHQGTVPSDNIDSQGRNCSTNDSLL
Method in brief: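 Cells (CHO, stable ADRB2 overexpression) incubated 18-20hr at 37C; compounds added from DMSO; agonist mix (1nM isoproterenol, 100uM IBMX, 25uM Ro-20-1724) added; 0.5hr RT; d2-cAMP and anti-cAMP-cryptate added; 1hr RT; 665/615 nm read.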

[15] = molecular target: D(2) dopamine receptor (Homo sapiens) (UniProt P14416); assay: Dopamine D2 receptor (DRD2) small molecule agonists, cell-based qHTS assay (AID 1963594); also: nearly all actives have a fitted effect of over 35% in size
Sequence of D(2) dopamine receptor (Homo sapiens) (P14416 whole entry, looked up): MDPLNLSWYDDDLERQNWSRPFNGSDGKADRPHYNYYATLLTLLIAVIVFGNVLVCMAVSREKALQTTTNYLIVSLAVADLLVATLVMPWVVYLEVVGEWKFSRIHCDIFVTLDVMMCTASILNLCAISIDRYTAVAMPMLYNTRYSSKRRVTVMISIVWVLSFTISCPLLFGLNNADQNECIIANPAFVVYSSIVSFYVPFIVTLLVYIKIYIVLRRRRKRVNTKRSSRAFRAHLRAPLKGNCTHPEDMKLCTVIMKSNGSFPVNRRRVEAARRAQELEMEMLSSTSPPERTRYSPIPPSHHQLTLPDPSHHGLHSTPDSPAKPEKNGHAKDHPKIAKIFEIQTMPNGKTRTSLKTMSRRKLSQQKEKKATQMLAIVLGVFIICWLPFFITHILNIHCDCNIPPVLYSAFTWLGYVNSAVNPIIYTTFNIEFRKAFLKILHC
Method in brief: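 HEK293 cells stably expressing human DRD2, pre-treated with PDE inhibitor Ro20-1724 (0.1 mM final) and compound 10 min at room temperature, then stimulated with NKH477 (200nM […]) for 30 min. cAMP read by HTRF (665/620 nm).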

[16] = molecular target: D(2) dopamine receptor (Homo sapiens) (UniProt P14416); assay: Dopamine D2 receptor (DRD2) small molecule antagonists, cell-based qHTS assay (AID 1963595; active = well fitted inhibition curve with a large enough effect in the signal ratio in the repeat runs, with a control signal flat; the % refers to the signal ratio; also: potency is read from the fitted curve at half-maximal effect)
Method in brief: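 Human DRD2 antagonist qHTS measuring cAMP by HTRF. The cells are exposed to compound for 10 min, then to NKH477 (200 nM) and quinpirole (12 nM) for 30 min at RT, with Ro20-1724 (0.1 mM) present throughout.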

[17] = p53 small molecule agonists, cell-based qHTS assay (AID 1963582; active = well fitted activation curve with a large enough effect in the signal ratio in the repeat runs, not every such curve was filed as active; the % refers to the signal ratio)
Method in brief: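 In this cell-based concentration-response screen, a p53 response element drives beta-lactamase; cells received DMSO-borne compounds after 5 h culture and were incubated a further 16 h before FRET substrate development.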

[18] = cAMP Responsive Elements (CRE) small molecule antagonists, cell-based qHTS assay (AID 1963591; active = well fitted inhibition curve with a large enough effect in the signal ratio in the repeat runs, not every such curve was filed as active; the % refers to the signal ratio)
Method in brief: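 HEK293T cells carrying a CRE-driven beta-lactamase reporter receive compound and NKH477 (0.25 uM final) for 3 h. Fluorescence from LiveBLAzer B/G FRET substrate is read after 2 h at room temperature.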

[19] = cAMP Responsive Elements (CRE) small molecule agonists, cell-based qHTS assay (AID 1963590)
Method in brief: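 A CRE-responsive beta-lactamase reporter in HEK 293T cells was used. Treatment ran 3 h at 37 C; detection used LiveBLAzer B/G FRET substrate for 2 h at room temperature.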

SMILES	Potency [1]	Potency [2]	Potency [3]	outcome [4]	outcome [5]	Potency [6]	Potency [7]	Potency [8]	Potency [9]	Potency [10]	Potency [11]	Potency [12]	Potency [13]	Potency [14]	Potency [15]	Potency [16]	Potency [17]	Potency [18]	Potency [19]
CCCOC(=O)c1ccc(C(=O)OCCC)nc1	inactive	inactive	inactive	inactive	inactive	inactive	inactive	inactive	inactive	inactive	inactive	inactive	inactive	inactive	inactive	inactive			
C(=C/c1ccccc1)/c1ccccc1	inactive	inactive	inactive	inactive	inactive	inactive	inactive	inactive	inactive		inactive	inactive	inactive	inactive	inactive	inactive	inactive	inactive	
Cc1c(C(=O)NCCO)[n+](=O)c2ccccc2n1[O-]	inactive	inactive	inactive	inactive	inactive	inactive	inactive	inactive	inactive	inactive	inactive	inactive	inactive	inactive		inactive	inactive		inactive
CC(COC(C)(C)C)OCCCO (stereo not drawn)	inactive	inactive	inactive	inactive	inactive	inactive	inactive	inactive	inactive	inactive	inactive		inactive	inactive	inactive	inactive	inactive		inactive
CC(C)=CCC/C(C)=C/CC/C(C)=C/CO	inactive	68.6 µM (active)	inactive	inactive	inactive	inactive	inactive	inactive	inactive	inactive	inactive	inactive	inactive	inactive	inactive	inactive			inactive
O=C(Nc1ccc2c(O)c(N=Nc3ccc(N=Nc4ccc(S(=O)(=O)O)cc4)cc3)c(S(=O)(=O)O)cc2c1)c1ccccc1	30.6 µM (active)	inactive	inactive	inactive	inactive	inactive	inactive	inactive	inactive	inactive	inactive	inactive	inactive	inactive	inactive	inactive	inactive		inactive
O=C(CO)[C@@H](O)[C@H](O)[C@@H](O)CO	inactive	inactive	inactive	inactive	inactive	inactive	inactive	inactive	inactive	inactive	inactive	inactive			inactive	inactive	inactive		
CC(c1cc(C(C)(C)C)cc(C(C)(C)C)c1O)c1cc(C(C)(C)C)cc(C(C)(C)C)c1O	inactive	inactive	inactive	inactive	inactive	inactive	inactive	inactive	inactive	inactive	inactive		inactive	inactive	inactive	inactive	inactive	inactive	inactive
CC(C)(O)CCc1ccccc1	inactive	inactive	inactive	inactive	inactive	inactive	inactive	inactive	inactive	inactive	inactive			inactive	inactive	inactive	inactive	inactive	inactive
N#C[C@@H]1CC(F)(F)CN1C(=O)CNC1CC2CCC(C1)N2c1ncccn1 (stereo partly drawn)	inactive	inactive	inactive	inactive	inactive	inactive	inactive	inactive	inactive	inactive	inactive		inactive	inactive	inactive	inactive		inactive	inactive
Nc1ccc(C(=O)N2CC3CC(CN(Cc4ccccc4)C3)C2)cc1	inactive	inactive	inactive	inactive	inactive	inactive	inactive	inactive	inactive	inactive	inactive	1.83 µM (active)	inactive	inactive	inactive	inactive	inactive		
ONc1ccccc1	inactive	60.5 µM (active)	inactive	inactive	inactive	inactive	inactive	inactive	inactive	inactive		inactive	inactive	inactive		inactive	inactive	inactive	inactive
CC(C)(C)NCC(O)c1cc(O)cc(O)c1 (stereo not drawn)	inactive	inactive	0.268 µM (active)	inactive	inactive	inactive	inactive	inactive	inactive						inactive	10.6 µM (active)	inactive	inactive	
O=C(OC1C[C@H]2CC[C@@H](C1)[N+]21CCCC1)C(O)(c1ccccc1)c1ccccc1 (stereo partly drawn)	inactive	inactive	inactive	inactive	inactive	inactive	inactive	inactive	inactive		inactive		inactive	inactive	inactive	inactive	inactive	inactive	inactive
O=C(c1ccccc1)c1ccc(Cl)cc1	inactive	61.1 µM (active)	inactive	inactive	inactive	inactive	inactive	inactive	inactive		inactive	inactive	inactive	inactive	inactive			inactive	
